# Measured values as given in PubChem BioAssay AID624308 (National Center for Advancing Translational Sciences (NCATS), 2012).
# Results filed as inconclusive are left out. The source made the active and inactive calls. Calls follow the shape of the dose curve; as a rule, active = well fitted inhibition curve with a large enough effect; inconclusive = small, poorly fitted or top-dose-only effect; inactive = flat fitted curve, though single readings scatter.
# Target: Peptidyl-prolyl cis-trans isomerase NIMA-interacting 1 (Homo sapiens) (UniProt Q13526)
# Assay: qHTS Assay to Find Inhibitors of Pin1: Hit Validation
# Details: Pin1 FP peptide displacement, HiFluor488 probe; series mostly up to 57.5 µM
# Text: The unique chemical properties of Pro allow for the adoption of two completely distinct amide bond conformations (cis and trans). Peptidyl-prolyl cis/trans isomerases (PPIases) are evolutionary conserved enzymes that catalyze cis/trans isomerization of peptidyl-prolyl peptide bonds. Distinct from all other PPIases such as cyclophilins and FK506-binding proteins (FKBPs), Pin1 binds a subset of phos.Ser/Thr-Pro-containing proteins using its protein-targeting WW domain and isomerizes only specific phos.Ser/Thr-Pro bonds, which cannot be effectively catalyzed by other known PPIases. Pin1-catalyzed conformational regulation can control a spectrum of activities of many key regulators in diverse cellular processes such as cell growth, genotoxic and other stress responses, immune response, germ cell development, neuronal differentiation and survival. Pin1 has emerged as a novel molecular timer that modulates its multiple targets at various steps of a given cellular process to synergistically control the amplitude and duration of a cellular response or process. Importantly, Pin1 is tightly regulated by multiple levels and its deregulation has an important role in a growing number of pathological conditions, including cancer, Alzheimer's disease, aging, asthma and microbial infection, providing a potentially new therapeutic option. The goal of this screen is to find small-molecule inhibitors of Pin1 using a fluorescence polarization competition assay. A HiFluor-488-labeled peptide binds to the active site of Pin1 and can be displaced by compounds. Compounds were screened as a concentration-titration series that ranged from 57 uM to 0.7 nM. This is the hit validation to test the hits identified in the primary screen. NIH Molecular Libraries Probe Production Network [MLPCN] NIH Chemical Genomics Center [NCGC] MLPCN Grant: R03 DA031663 PI Name: Dr. Kun Ping Lu, Beth Israel Deaconess Medical Center
# Pin1 (0.6 uM) was dispensed into black, solid 1536-well plates at 2 uL/well in 10 mM HEPES (pH 7.5), 10 mM NaCl, 0.01% Tween20, 1 mM DTT, and 1% glycerol. Then, 23 nL of compounds or DMSO were delivered to each well using a pin tool. Two uL of Pin1-1b-HiFluor488 peptide (10 mM HEPES (pH 7.5), 10 mM NaCl, 0.01% Tween20, 1 mM DTT, and 1% glycerol, 0.02 uM Pin1-1b-HiFluor488) was then dispensed, and plates were incubated at room temperature for 10 min. The plates were measured on a ViewLux plate reader for fluorescence polarization signal using a 480/20 nM nm excitation filter and 540/25 nM nm S and P emission filters with a 20 second exposure. The %Activity was determined from the corrected fluorescence polarization values. Unlabeled Pin1-1c peptide was used as a control (3.5 mM two-fold serial; 20 uM final concentration) along with a 1x (0.3 uM) and 0x (no-enzyme) Pin1 enzyme control to normalize %Activity of identified inhibitors; 0x enzyme values corresponded to 100%Activity (full inhibition), while 1x Pin1 enzyme values were used to normalize 0%Activity (no inhibition). Concentration-response curves were fitted to the signals arising from the resulting fluorescence polarization. The concentration-effect curves were then classified based on curve quality (r2), response magnitude and degree of measured activity, and compounds were subsequently categorized based on their curve class. […] Keywords: Peptidyl prolyl isomerase, Pin1, fluorescence polarization, MLSMR, MLPCN, NIH Roadmap, qHTS, NCGC
# Peptidyl-prolyl cis-trans isomerase NIMA-interacting 1 (Homo sapiens), sequence (Q13526 whole entry, looked up): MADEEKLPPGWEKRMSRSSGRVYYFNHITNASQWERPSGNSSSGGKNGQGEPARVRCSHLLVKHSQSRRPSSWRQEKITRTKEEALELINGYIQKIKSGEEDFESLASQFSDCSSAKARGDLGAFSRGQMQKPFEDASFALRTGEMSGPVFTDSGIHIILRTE
row,SMILES,Potency
1,O=S(=O)(O)c1ccc(O)c2cc(Nc3ccccc3)ccc12,1.69 µM (active)
2,O=S(=O)(O)c1cc(O)c2cc(Nc3ccccc3)ccc2c1,10.7 µM (active)
3,COc1ccc(S(=O)(=O)Nc2cc(Sc3ncn[nH]3)c(O)c3ccccc23)cc1,inactive
4,COc1cccc2c1C(=O)c1c(O)c3c(c(O)c1C2=O)C[C@](O)(C(C)=O)C[C@H]3O[C@@H]1C[C@@H](N)[C@@H](O)[C@@H](C)O1,inactive
5,CCCCCC(=O)Nc1cc(S(=O)(=O)O)cc2cc(S(=O)(=O)O)cc(O)c12,1.69 µM (active)
6,COc1ccccc1Nc1ccc2c(O)cc(S(=O)(=O)O)cc2c1,1.2 µM (active)
7,Cc1ccc2nc(-c3ccc(N=Nc4cc(S(=O)(=O)O)c5ccccc5c4O)cc3)sc2c1S(=O)(=O)O,3.01 µM (active)
8,O=C1c2ccccc2C(=O)c2c(O)c(O)cc(O)c21,26.9 µM (active)
9,O=S(=O)(Nc1cc(Sc2ncn[nH]2)c(O)c2ccccc12)c1ccccc1,inactive
10,CC(=O)Nc1ccc(Nc2c3c4c(cccc4n(C)c2=O)C(=O)c2ccccc2-3)cc1,3.38 µM (active)
